Measurements from PubChem BioAssay (NCI).
About 83,000 compounds went through this panel and 20% of them were active in at least one assay; those are over-represented in the sample as a whole.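 Single-dose data. Exposure time 48 hours. Values below 10 considered active.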 Unmarked numbers belong to inactive results. Active and inactive are the calls of the source.

The molecules below were run on MDA-MB-468 breast (assay: NCI-60 one-dose screen, 48 h (100 = growth as untreated, 0 = no growth, -100 = all killed)). Conditions: 10 µM unless noted.

| SMILES | growth |
| --- | --- |
| N#Cc1c(NC(=O)c2ccc(Br)cc2)sc2c1CCCC2 | 19.5% |
| CO[C@H]1CC(c2ccc[nH]2)=N[C@]12O[C@@H](C)C[C@@H]1CCCCCCCc3ccc([nH]3)[C@H]12 | 1.37% (active) |
| CCC(c1ccc(OC)cc1)C(CC)c1ccc(O)c(CN2CCCC2)c1 (configuration not stated) | -45% (active) |
| CCOC(=O)c1nn(-c2ccccc2)c(=O)c2c(N)c(C#N)c(-c3cccs3)cc12 | 69.9% |
| Clc1ccc2c(c1)-c1ccccc1C1=NCCN12 | 7.52% (active) |
| CCN(CC)CCCOc1ccc2c(c1)O/C(=C\c1cccc(OC)c1)C2=O | 79.8% |
| COc1ccc2c(c1)sc1nc(-c3ccccc3)c(-c3ccsc3)n12 | 32.5% |
| NC(=O)c1ccc(N=C(N)N=C(N)N)cc1 | 84.5% |
| COc1cc(-c2ccc(N=Nc3c(O)c(C(=O)Nc4ccccc4OC)cc4ccccc34)c(OC)c2)ccc1N=Nc1c(O)c(C(=O)Nc2ccccc2OC)cc2ccccc12 | 95% |
| CSc1cccc(NC(=O)Nc2nc3c(C)cccc3s2)c1 | 84.6% |
| COc1ccc(NC2=C(I)C(=O)c3ncccc3C2=O)cc1 | -58% (active) |
| O=C(Nc1ccc2ncnc(Nc3cccc(C(F)(F)F)c3)c2c1)c1cccs1 | -2.49% (active) |
| COc1cc2nc3cc([N+](=O)[O-])ccc3c(NCCCNCC(C)(C)O)c2cc1OC | -57.7% (active) |
| COc1ccc(Nc2[nH]n3c(=O)cc(-c4ccccc4)nc3c2C(=O)Nc2ccc(C)cc2)c(OC)c1 | 58.6% |
| NC(N)=NC(N)=Nc1ccccc1-c1ccccc1 | 109% |
| CCN1C(=O)N(c2ccccc2)C2NN=c3s/c(=C4\C(=O)N(C(C)C)c5ccccc54)c(=O)n3C21 (configuration not stated) | 21.4% |
| C=C(C)[C@@H]1CC[C@]2(CO)CC[C@]3(C)[C@H](CC[C@@H]4[C@@]5(C)CCC(NCCc6ccc(O)cc6)C(C)(C)[C@@H]5CC[C@]43C)[C@@H]12 (some centres not stated) | -91.7% (active) |
| COc1cc(CC(=O)n2ncc3ccc(N)cc32)cc(OC)c1OC | 94.8% |
| C/C1=C\CC[C@@]2(C)O[C@H]2[C@H]2OC(=O)C(CN3CCN(CC4C(=O)O[C@H]5[C@H]4CC/C(C)=C/CC[C@@]4(C)O[C@@H]54)CC3)[C@@H]2CC1 (some centres not stated) | 46.1% |

| SMILES | growth |
| --- | --- |
| COc1ccc(N(C)c2nc(N)nc3sc4c(c23)CCCC4)cc1 | 19.4% |
| COc1ccc2nc(C)cc(Nc3ccc(Cl)cc3)c2c1 | 87.2% |
| CNC(=O)c1cccc(Cn2nc(C)c(NC(=O)c3ccc(COc4ccc(C(F)(F)F)cc4C)cc3)c2C)n1 | 3.58% (active) |
| S=c1c2ncccc2c(-c2ccccn2)nn1Cc1ccccn1 | 111% |
| Cc1ccc(O)c(NC(=O)c2ccc(CNc3ccnc(C(F)(F)F)c3)cc2)c1 | 76.4% |
| C=C1C(=O)O[C@H]2[C@H]1CC/C(COC(=O)NCc1cccc(OC)c1)=C\CC[C@@]1(C)O[C@@H]21 | -13.2% (active) |
| CCNC(=O)c1[nH]cc(-c2ccccc2)c1-c1cc(OC)c2c(c1OC)OCO2 | 104% |
| N#Cc1c(-c2ccccc2)cc(-c2ccccc2)n(CCCC(=O)Nc2ccccc2N)c1=O | 14.9% |
| O=C1/C(=C/c2ccccc2)CN(C(=O)CCN2CCC(=NO)CC2)C/C1=C\c1ccccc1 | -22.7% (active) |
| O[C@H]1CO[C@H]2[C@@H]1OC[C@@H]2Oc1ccc(Nc2nc(Nc3ccc(F)c(Cl)c3)ncc2F)cc1Cl | 97.6% |
| CCOC(=O)C1OC1c1ccccc1 (configuration not stated) | 106% |
| O=C1/C(=C/c2ccccc2F)CNC/C1=C\c1ccccc1F | -59.7% (active) |
| NC(=O)c1cccc(-c2cc(C(N)=O)ccc2Cl)c1 | 53.4% |
| Nc1ccccc1NC(=O)c1ccc(CN2CCC/C(=C\c3ccccn3)C2=O)cc1 | -6.37% (active) |
| C1Cc2onc(-c3noc4c3CCC4)c2C1 | 110% |
| COc1ccc(C2CCCCC2=O)cc1 (configuration not stated) | 109% |
| CC1(C)CC[C@]2(C(=O)O)CC[C@]3(C)C(=CC[C@@H]4[C@@]5(C)C/C(=C/c6ccco6)C(=O)C(C)(C)[C@@H]5CC[C@]43C)[C@@H]2C1 | -3.74% [100 µM] (active) |
| COc1ccc(C(=O)N=Nc2c(O)n(C)c3ccccc23)cc1 | 95.2% |
